Reference: PubChem BioAssay (NCATS)
Values joined by “and” are separate entries in the source; they are usually repeats but may differ in a detail not shown here. Equal entries are not always repeated. Results filed as inconclusive are left out. Where a call stands in place of a potency, no number is given. A number with no mark means an inactive call. Active and inactive are the calls of the source. Calls follow the shape of the dose curve; as a rule, active = well fitted curve in the direction sought with a large enough effect; inconclusive = small, poorly fitted or top-dose-only effect, or another doubt; inactive = no such curve, though single readings can be large; an effect the other way counts as inactive or inconclusive.

What was measured:
[1] = qHTS Assay for Identifying Gametocytocidal Compounds (AID 743244); also: potency is read from the fitted curve at half-maximal effect;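 as to max response: actives lower the fluorescent signal which means gametocytes are killed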; conditions: P. falciparum 3D7 stage III-V gametocytes, alamarBlue, 72 h; max response: active compounds read low
In short: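 P. falciparum 3D7 stage III–V gametocytes (20,000 cells/well) were exposed to compounds for 72 h at 37 °C, 5% CO2. AlamarBlue was then added for 24 h; decreased resorufin fluorescence (Ex 525/Em 598 nm) indicated loss of viability.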

[2] = P-glycoprotein substrates identified in KB-8-5-11 adenocarcinoma cell line, qHTS therapeutic library screen (AID 1346987); also: series mostly up to about 44 µM; nearly all actives have a fitted effect of over 65% in size
In short: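 Luminescence from CellTiter-Glo, read 5 min after addition, quantified survival of KB-8-5-11 (P-gp-overexpressing) cells exposed to compounds for 72 h. AC50 was derived from concentration-response curves.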

SMILES | max response [1] | Potency [2] | Potency [1]
CCOC(=O)[C@H](CCc1ccccc1)N[C@H]1CCCN2CCC[C@@H](C(=O)O)N2C1=O | -15.1% | inactive | –
C[C@H](CSC(=O)c1ccccc1)C(=O)N1C[C@@H](Sc2ccccc2)C[C@H]1C(=O)O | 13.2% | inactive | –
C=C1CC2C3CCC4=CC(=O)C=C[C@]4(C)[C@@]3(F)[C@@H](O)C[C@]2(C)[C@@]1(O)C(=O)COC(C)=O (stereo partly specified) | -3.67% | inactive | –
CC#CCC(C)[C@H](O)/C=C/[C@@H]1[C@H]2c3cccc(CCCC(=O)O)c3O[C@H]2C[C@H]1O (stereo partly specified) | 6.65% | inactive | –
COC1=C(C(=O)O)N2C(=O)[C@@H](NC(=O)[C@H](N)C3=CCC=CC3)[C@H]2SC1 | -12.6% | inactive | –
CCN(CC)CCOC(=O)c1ccc(N)cc1Cl | -6.93% | inactive | –
CC(C)(C)CC(=O)OCC(=O)[C@@]12OC(C)(C)O[C@@H]1C[C@H]1[C@@H]3CCC4=CC(=O)C=C[C@]4(C)[C@@]3(F)[C@@H](O)C[C@@]12C | -15% | inactive | –
CC1(C)S[C@@H]2[C@H](NC(=O)[C@H](N)c3ccccc3)C(=O)N2[C@H]1C(=O)OCOC(=O)[C@@H]1N2C(=O)C[C@H]2S(=O)(=O)C1(C)C | 8.04% | inactive | –
CS(=O)(=O)OCCCNCCCOS(C)(=O)=O | -15.1% | inactive | –
COc1cc2[nH]c(C)c(CCN3CCN(c4ccccc4)CC3)c2cc1OC | 16.1% | inactive | –
Cc1c(N)nc(C(CC(N)=O)NCC(N)C(N)=O)nc1C(=O)NC(C(=O)NC(C)C(O)C(C)C(=O)NC(C(=O)NCCc1nc(-c2nc(C(=O)NCCCN[C@@H](C)c3ccccc3)cs2)cs1)C(C)O)C(O[C@@H]1O[C@@H](CO)[C@@H](O)[C@H](O)[C@@H]1O[C@H]1O[C@H](CO)[C@@H](O)[C@H](OC(N)=O)[C@@H]1O)c1cnc[nH]1 (stereo partly specified) | 6.97% | inactive | –
CSCC[C@H](NC(=O)[C@H](Cc1ccc(OS(=O)(=O)O)cc1)NC(=O)[C@@H](N)CC(=O)O)C(=O)NCC(=O)N[C@@H](Cc1c[nH]c2ccccc12)C(=O)N[C@@H](CCSC)C(=O)N[C@@H](CC(=O)O)C(=O)N[C@@H](Cc1ccccc1)C(N)=O | -12.2% and 15% | inactive | –
CC1(S(=O)(=O)O)CC(=O)c2ccccc2C1=O (stereo unspecified) | – | inactive | 6.31 µM (active)
CNC[C@@H]1CC[C@@H](N)[C@@H](O[C@H]2[C@H](O)[C@@H](O[C@H]3OC[C@](C)(O)[C@H](NC)[C@H]3O)[C@H](N)C[C@@H]2N)O1 | -11.2% | inactive | –
CCCC(=O)O[C@]1(C(=O)COC(=O)CC)[C@@H](C)C[C@H]2[C@@H]3CCC4=CC(=O)C=C[C@]4(C)[C@@]3(F)[C@@H](O)C[C@@]21C | -15.1% | inactive | –
OCC(O)COc1ccc(Cl)cc1 (stereo unspecified) | 3.94% | inactive | –
O=P(O)(O)OC(Cn1cncn1)(Cn1cncn1)c1ccc(F)cc1F | 1.82% | inactive | –
C/C=C(/CC[C@@H](C)[C@H]1CC[C@H]2C3=CC[C@H]4[C@H](C)[C@@H](O)CC[C@]4(C)[C@H]3CC[C@]12C)C(C)C | -5.29% | inactive | –
O=C[C@H](O)[C@@H](O)[C@H](O[C@H]1O[C@H](CO)[C@@H](O[C@H]2O[C@H](CO)[C@@H](O)[C@H](O)[C@H]2O)[C@H](O)[C@H]1O)[C@H](O)CO | 10.4% | inactive | –
O=C(O)c1cccc(/C=C2/C[C@@H]3[C@@H](/C=C/[C@@H](O)C4CCCCC4)[C@H](O)C[C@@H]3O2)c1 | -5.6% | inactive | –
COc1cc(C[C@@H]2NCCc3cc(O)c(O)cc32)cc(OC)c1OC | -17.1% | inactive | –
COCC1=C(C(=O)OC(C)OC(=O)OC(C)C)N2C(=O)[C@@H](NC(=O)/C(=N\OC)c3csc(N)n3)[C@H]2SC1 (stereo partly specified) | -2.17% and -16.2% | inactive | –
O=C(CO)[C@@H](O)[C@H](O)[C@H](O)CO | 0.975% | inactive | –
CCOC(=O)Nc1ccc2c(c1)N(C(=O)CN(C)C)c1ccccc1CC2 | 6.79% | inactive | –
CCCC1([C@H](O)C/C=C/[C@H]2[C@H](O)CC(=O)[C@@H]2CCCCCCC(=O)OC)CCC1 | 2.12% | inactive | –
CCCCCCCCCCCCCCCC(=O)OCCC1CCN(CCCN2c3ccccc3Sc3ccc(S(=O)(=O)N(C)C)cc32)CC1 | -11.1% | inactive | –
O=C1O[C@H]2[C@H](O)[C@@H]1OC(O)[C@H]2O (stereo partly specified) | -4.25% | inactive | –
c1cnc2cc3c(cc2n1)[C@@H]1CNC[C@H]3C1 | 0.0621% | inactive | –
